Source: PubChem BioAssay (The Scripps Research Institute Molecular Screening Center)
FBW7 act – activators of human E3 ligase FBW7; AlphaScreen FBW7–phospho-cyclin E peptide binding, activator screen; hit rate 0.13% among 650,000; AID 1259310; normalized activity (activation), % at 26.1 µM; Q969H0; in the data active = normalized activity above about 1.9%;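 also: purified mutant Fbw7 with reduced substrate affinity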
TEAD-YAP inh – TEAD-YAP interaction inhibition; HEK-TIYL cells, TEAD-Gal4/YAP UAS-luciferase luminescence; inhibition, % at 9.12 µM; hit rate 1.4% among 640,000; in the data active = inhibition above about 32%;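 also: 0% = median of test compound wells and 100% = reference inhibitor wells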
GPR151 activ – human GPR151 activation | Q8TDV0 | PathHunter beta-arrestin GPR151 cells, luminescence | activation, % at 11.2 µM | hit rate 1% among 650,000 | AID 1508602; in the data active = activation above about 4.9%;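 also: 0% = median of compound wells and 100% = cells with positive control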
MITF inh – blocks human microphthalmia-associated transcription factor. O75030. AlphaScreen MITF homodimerization, bead proximity signal. inhibition, % at 2.6 µM. hit rate 0.91% among 650,000. AID 1259374; in the data active = inhibition above about 50%;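 also: 0% = vehicle wells with protein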
Target sequence (O75030 whole entry, looked up): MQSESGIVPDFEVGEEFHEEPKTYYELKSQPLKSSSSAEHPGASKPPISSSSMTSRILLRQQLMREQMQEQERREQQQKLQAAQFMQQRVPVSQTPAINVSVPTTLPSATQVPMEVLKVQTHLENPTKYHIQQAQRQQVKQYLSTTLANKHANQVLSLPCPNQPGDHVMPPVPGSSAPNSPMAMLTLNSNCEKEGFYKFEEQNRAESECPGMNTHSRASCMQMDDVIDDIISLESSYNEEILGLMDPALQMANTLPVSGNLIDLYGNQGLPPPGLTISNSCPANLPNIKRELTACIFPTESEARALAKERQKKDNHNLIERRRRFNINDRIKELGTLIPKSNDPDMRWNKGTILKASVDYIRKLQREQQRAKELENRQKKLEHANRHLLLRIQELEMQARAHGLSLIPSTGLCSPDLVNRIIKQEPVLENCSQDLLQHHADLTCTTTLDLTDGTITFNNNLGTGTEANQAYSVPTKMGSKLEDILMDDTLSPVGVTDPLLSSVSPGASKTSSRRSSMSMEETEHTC
MITF confirm – confirmation of human MITF inhibitors; shares compounds with MITF inh; AlphaScreen MITF homodimerization, biotin/His-MITF beads; inhibition, % at 2.6 µM; hit rate 16% among 4,700; AID 1259372;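 active = inhibition above a cutoff derived from the DMSO control wells, cut at about 28% in these data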;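 also: 0% = MITF dimer wells with DMSO only; inhibitors lower the bead chemiluminescence by keeping MITF from dimerizing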
AS interf ctr – optically interferes with AlphaScreen signal | LysRS AlphaScreen counterscreen, signal interference, triplicate | inhibition, % at 2.6 µM | hit rate 7.6% among 4,700 | shares compounds with MITF inh;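 active = inhibition above a cutoff derived from the DMSO control wells, cut at about 30% in these data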
* = called active by the depositor. Rows were chosen to be rich in hits. Some 3.5% of all compounds tested hit in one or more screens of this group.

For CCOC(=O)C1C2NC(=S)N(c3cccc(Cl)c3)C1(C)Oc1c(Cl)cc(Cl)cc12 (stereo not drawn) the results were FBW7 act 0, TEAD-YAP inh 55*, GPR151 activ -1 and MITF inh -10.
`COc1cccc(CN2CCN(Cc3cccc(Br)c3)CC2)c1` gave FBW7 act 0, TEAD-YAP inh 2, GPR151 activ -1, MITF inh 63*, MITF confirm 13 and AS interf ctr 16.
`CCc1nnc(NC(=O)CCc2nc(C3=CCN(C)CC3)no2)s1` gave FBW7 act 1, TEAD-YAP inh 3, GPR151 activ 0, MITF inh 58*, MITF confirm 60* and AS interf ctr 39*.
Screening O=C(O)CCn1cc(C=C2C(=O)NC(=S)NC2=O)c(-c2cccc(Cl)c2)n1 returned FBW7 act 0, TEAD-YAP inh 10, GPR151 activ 0 and MITF inh 1.
For COc1ccc(CN2CCN(C(=O)Cc3ccccc3)CC2)cc1Br the results were FBW7 act 0, TEAD-YAP inh 8, GPR151 activ 0, MITF inh 53*, MITF confirm 15 and AS interf ctr 22.
O=C1CCCN1C(O)C(Cl)(Cl)Cl (stereo not drawn) was read as FBW7 act 0, TEAD-YAP inh 6, GPR151 activ 1 and MITF inh 10.
COc1ccc(OC)c(NC(=S)N2CC3CC(C2)c2cccc(=O)n2C3)c1 (stereo not drawn) was read as FBW7 act 0, TEAD-YAP inh 6, GPR151 activ -1 and MITF inh 0.
`CC(C)NC(=O)c1cn(CC2CCCCC2)cc(C(=O)N2CCc3ccccc3C2)c1=O` gave FBW7 act 0, TEAD-YAP inh -4, GPR151 activ -2 and MITF inh 23.
Screening CC1(C)CC2CC(C)(CN2CCC#N)C1 (stereo not drawn) returned FBW7 act 0, TEAD-YAP inh 2, GPR151 activ 0, MITF inh 53*, MITF confirm -12 and AS interf ctr -9.
For COc1ccc(O)c(CN2CCN(C)CC2)c1 the results were FBW7 act 0, TEAD-YAP inh 2, GPR151 activ -2 and MITF inh 16.
`COc1ccc(CCNCc2cc(OC)c(OC)cc2OC)cc1` gave FBW7 act 0, TEAD-YAP inh 7, GPR151 activ -1, MITF inh 61*, MITF confirm -4 and AS interf ctr -3.
For O=[N+]([O-])c1ccc(CN2CCN(Cc3ccccc3)CC2)cc1 the results were FBW7 act 0, TEAD-YAP inh -3, GPR151 activ -1, MITF inh 57*, MITF confirm 3 and AS interf ctr 11.
`O=C(Cc1ccccc1)N1CCN(C2CC3CCC2C3)CC1` (stereo not drawn) gave FBW7 act 0, TEAD-YAP inh -4, GPR151 activ -1 and MITF inh 24.
`CCOc1ccc(C(=O)C(CN2CCCC2)c2ccccc2)cc1` (stereo not drawn) gave FBW7 act 0, TEAD-YAP inh 4, GPR151 activ 0 and MITF inh -22.
COc1ccc(O)c(CN2CCN(Cc3ccccc3)CC2)c1 was read as FBW7 act 0, TEAD-YAP inh 4, GPR151 activ -1 and MITF inh -1.
For COc1ccc(CN2CCN(Cc3ccc(Br)cc3)CC2)cc1 the results were FBW7 act 0, TEAD-YAP inh 9, GPR151 activ 0, MITF inh 85*, MITF confirm -2 and AS interf ctr 14.
`COc1ccc(CN2CCN(Cc3ccccc3Cl)CC2)cc1Br` gave FBW7 act 0, TEAD-YAP inh -10, GPR151 activ 0, MITF inh 78*, MITF confirm -4 and AS interf ctr 4.
Screening COc1ccc(CN2CCN(Cc3cccc(Br)c3)CC2)cc1Br returned FBW7 act 0, TEAD-YAP inh -1, GPR151 activ 2, MITF inh 76*, MITF confirm 12 and AS interf ctr 1.
Screening CC(=O)Oc1cc(C)cc2oc(=O)c3c(c12)CCCC3 returned FBW7 act 1, TEAD-YAP inh 6, GPR151 activ 1 and MITF inh 20.
For CCC(C)N1CCN(Cc2ccc(OC)c(Br)c2)CC1 (stereo not drawn) the results were FBW7 act 0, TEAD-YAP inh 27, GPR151 activ 2, MITF inh 82*, MITF confirm 24 and AS interf ctr 14.
`Cc1cc([N+](=O)[O-])c(Cl)cc1NC(=O)Cc1ccccc1` gave FBW7 act 0, TEAD-YAP inh 4, GPR151 activ -1 and MITF inh 22.
Screening COc1ccc(CN2CCN(Cc3ccc(Cl)cc3)CC2)cc1 returned FBW7 act 0, TEAD-YAP inh 7, GPR151 activ 0, MITF inh 83*, MITF confirm 8 and AS interf ctr 5.
For CN1CCN(Cc2ccc([N+](=O)[O-])s2)CC1 the results were FBW7 act 0, TEAD-YAP inh -2, GPR151 activ 3, MITF inh 56*, MITF confirm 6 and AS interf ctr 12.
For COc1cccc(CN2CCN(C(C)C)CC2)c1 the results were FBW7 act 0, TEAD-YAP inh 4, GPR151 activ 1 and MITF inh 46.
`COc1cc2c(cc1OC)[C@@H]1C(=O)c3ccc4c(c3O[C@@H]1CO2)C[C@H](C(C)C)O4` gave FBW7 act 0, TEAD-YAP inh 68*, GPR151 activ 2 and MITF inh 13.
CC(C#N)CN1CC2(C)CC1CC(C)(C)C2 (stereo not drawn) was read as FBW7 act 0, TEAD-YAP inh -1, GPR151 activ 0 and MITF inh 39.
Screening COc1ccc2ccccc2c1CN1CCN(C(=O)Cc2ccccc2)CC1 returned FBW7 act 0, TEAD-YAP inh 3, GPR151 activ -1, MITF inh 55*, MITF confirm -12 and AS interf ctr -5.
Screening CC(C)N1CCN(Cc2ccccc2Cl)CC1 returned FBW7 act 0, TEAD-YAP inh 5, GPR151 activ 1, MITF inh 73*, MITF confirm -12 and AS interf ctr -2.
For Cc1nn(CCC#N)c2c1P(=S)(N1CCOCC1)OC(c1ccc(F)cc1)=N2 (stereo not drawn) the results were FBW7 act 0, TEAD-YAP inh 1, GPR151 activ -1 and MITF inh 15.
For COc1ccccc1CN1CCN(C(C)C)CC1 the results were FBW7 act 0, TEAD-YAP inh -10, GPR151 activ 1, MITF inh 67*, MITF confirm 9 and AS interf ctr 9.
COc1cccc(CN2CCN(Cc3ccccc3)CC2)c1O was read as FBW7 act 0, TEAD-YAP inh -9, GPR151 activ -1 and MITF inh -2.
`CCOC(=O)C1=C(C)OC(N)=C(C#N)C12C(=O)Nc1ccc(Br)cc12` (stereo not drawn) gave FBW7 act 0, TEAD-YAP inh 0, GPR151 activ 1 and MITF inh 4.
Screening CCOC(=O)C1(C#N)CC2c3ccccc3C1c1ccccc12 (stereo not drawn) returned FBW7 act 2.0*, TEAD-YAP inh 7, GPR151 activ 2 and MITF inh 15.
